Most compounds without a hit are left out; they make up all but 8.9% or so of the library.
KB-V1 MDR tox: kills drug-selected multidrug resistant KB-V1 cells | actives 3.4% (n = 400,000) | Potency, µM (doses to about 46.1 µM), actives largely listed as cytotoxic | KB-V1 MDR cells viability, CellTiter-Glo, 72 h; also: potency is read from the fitted curve at half-maximal effect; % is scaled to controls: 0 for no effect and ±100 for the full control effect; nearly all actives have a fitted effect of over 60% in size
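qHTS viability screen in drug-selected KB-V1 MDR cells: 72 h compound treatment at 37 degrees C, ATP luminescence end point.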
D3 ag: agonists of human D3 dopamine receptor; P35462; max activation, %; D3R DiscoveRx beta-arrestin cells, luminescence, 90 min; actives 0.58% (n = 410,000); in the data active = max activation above about 30%; also: 0% is about no effect
Target sequence (P35462 whole entry, looked up): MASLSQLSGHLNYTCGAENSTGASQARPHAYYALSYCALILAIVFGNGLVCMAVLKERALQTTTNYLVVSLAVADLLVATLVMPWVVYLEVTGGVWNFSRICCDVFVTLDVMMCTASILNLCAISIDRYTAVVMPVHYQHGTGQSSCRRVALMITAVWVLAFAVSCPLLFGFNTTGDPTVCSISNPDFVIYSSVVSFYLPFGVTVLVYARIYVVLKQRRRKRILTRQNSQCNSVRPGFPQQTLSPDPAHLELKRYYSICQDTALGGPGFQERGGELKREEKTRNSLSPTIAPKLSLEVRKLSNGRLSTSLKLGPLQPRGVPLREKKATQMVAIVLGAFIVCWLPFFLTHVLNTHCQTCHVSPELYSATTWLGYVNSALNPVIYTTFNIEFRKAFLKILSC
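Agonist-mode cell screen: cells plated at 1500/well and incubated overnight at 37 °C, then exposed to library compounds for 90 min at 37 °C. Detection reagent was added for 30–60 min at room temperature, and luminescence was read.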
SW480 rerep: induces DNA re-replication in SW480 colon adenocarcinoma cells; SW480 DNA re-replication, Hoechst DNA content imaging, 48 h; Potency, µM (series often up to 46.1 µM), inactives show at the top dose re-replication activation, hits mostly activators; actives 1.8% (n = 340,000); also: potency is read from the fitted curve at half-maximal effect; % of control where 0% means no effect; nearly all actives have a fitted effect of over 55% in size
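Hoechst fluorescence of nuclei (405 nm excitation, 500-530 nm emission) measured by plate-scanning imager after 48 hr compound exposure at 37 C; re-replication scored as increased number of nuclei with elevated intensity.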
D3 antag: antagonists of human D3 dopamine receptor | actives 2.5% (n = 360,000) | D3R cells, DiscoveRx beta-arrestin luminescence, antagonist mode; active compounds read low | AID 652054 | P35462 | max response, negative = inhibition, %; in the data active = max response below about -50%; inconclusive = no clear call, values can overlap the other calls; also: % is scaled to controls: 0 for no effect and ±100 for the full control effect
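Cells plated overnight at 1500 cells/well, then exposed to library compounds with dopamine controls for 90 minutes at 37 degrees C. DiscoveRx reagent added for 30–60 minutes at room temperature; luminescence read, quantitative HTS format.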
KB-3-1 cytotox: kills parental KB-3-1 adenocarcinoma cells; KB-3-1 viability, CellTiter-Glo ATP luminescence, 72 h; Potency, µM (doses to about 46.1 µM), usual class: cytotoxic; actives 1.4% (n = 400,000); AID 1347075; also: potency is read from the fitted curve at half-maximal effect; % is scaled to controls: 0 for no effect and ±100 for the full control effect; nearly all actives have a fitted effect of over 60% in size
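Screening of KB-3-1 cells (DMEM, 10% FBS, phenol-red free) ran from lowest to highest compound concentration; after 72 h at 37 °C viability was read luminescently and curves fitted.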
MCF10A rereplic: DNA re-replication induction in MCF 10a cells. MCF 10A DNA re-replication, Hoechst nuclear intensity, 48 h. Potency, µM (series often up to 46.1 µM), inactives show at the highest dose activity, positive = re-replication, usual class: activators. actives 2.9% (n = 350,000); also: potency is read from the fitted curve at half-maximal effect; % of control where 0% means no effect; nearly all actives have a fitted effect of over 50% in size
* = called active by the depositor; i = inactive; ? = inconclusive; . = no result given; ! = not active in a repeat; [ ] = another dose, or the depositor's remark. Unless noted, calls follow the shape of the dose curve; as a rule, active = well fitted curve in the direction sought with a large enough effect; inconclusive = small, poorly fitted or top-dose-only effect, or another doubt; inactive = no such curve, though single readings can be large; an effect the other way counts as inactive or inconclusive.

SMILES | KB-V1 MDR tox | D3 ag | SW480 rerep | D3 antag | KB-3-1 cytotox | MCF10A rereplic
COC(=O)C1=C(C)NC(C)=C(C(=O)OC)C1c1ccccc1[N+](=O)[O-] | 8.2µM*! | -83 | ? | -105* | i | ?
C[C@@H](Cc1ccccc1)N(C)C | . | -4 | . | . | . | .
Cc1nc2c(=O)n(C)c(=O)nc-2n(C)n1 | 6.5µM* | -28 | 0.52µM* | -98* | 5.2µM* | 9.2µM*
CN(C(=O)Oc1cccc2cccnc12)c1ccccc1 | ? | 4 | 3% | 4 | i | 1%
COc1ccc2c(c1)CCCC2=O | i | -9 | 4% | -9 | i | -41%
COc1ccccc1N1CCNCC1 | i | -11 | -1% | -17 | i | -2%
CCn1ccnc1CN1CCCC(C(=O)c2ccc(OC)cc2OC)C1 (configuration not stated) | ? | -14 | -5% | 22 | i | 7%
NS(=O)(=O)c1cc([C@@]2(O)NC(=O)c3ccccc32)ccc1Cl | . | . | -4%[20.6 µM] | . | . | 0%[20.6 µM]
CN1CCN(c2nc(N)c(Br)c(Cl)n2)CC1 | i | -2 | -13% | -69* | i | 1%
Cn1c(O)c(/C=N/Nc2ccccc2)c(=O)n(C)c1=O | i | 3 | -18% | -1 | i | 6.5µM*
COc1cc(/C=C/c2nc3ccccc3c(=O)n2-c2ccc(O)cc2)ccc1O | ? | 20 | ? | 56 | ? | 21µM*
COc1cc(/C=C2\C[C@H]3[C@@H]4CC=C5C[C@@H](N6CCCC6)CC[C@]5(C)[C@H]4CC[C@]3(C)[C@H]2O)cc(OC)c1OC | 2.9µM* | -28 | 20% | -70* | i | ?
Cc1cccc2nc(-c3ccccc3)c(-c3ccc(CN4CCC(n5c(=O)[nH]c6ccccc65)CC4)cc3)nc12 | ? | -17 | . | ? | ? | .
COc1cccc(/C=N/NC(=O)c2c(C)nc3ccc(Br)cn23)c1 | i | -1 | ? | 5 | i | 1%
COc1ccc(OC)c(NP(=O)(Oc2ccccc2)Oc2ccccc2)c1 | i | -11 | -18% | 16 | i | 0%
Fc1ccc2c(c1)nnn2C1CCN(Cc2nnnn2CCc2ccccc2)CC1 | i | -9 | -19% | -75* | i | 1%
Cc1ccc(OCC(=O)N2CCN(C3CCC(c4ccccc4)CC3)CC2)cc1 (configuration not stated) | ? | -14 | -2% | -6 | i | 13µM*
CN1CCN(c2ccc([N+](=O)[O-])c3no[n+]([O-])c23)CC1 | ? | -41 | ? | ? | ? | 2.3µM*
CCOC(=O)[C@]12Cc3ccccc3[C@H]1N(C(C)C)C(=O)c1ccccc12 | i | -10 | . | ? | 21µM* | .
NCC[C@H](O)C(=O)N[C@@H]1C[C@H](N)[C@@H](O[C@H]2O[C@H](CN)[C@@H](O)[C@H](O)[C@H]2N)[C@H](O[C@@H]2O[C@H](CO)[C@@H](O)[C@H]2O)[C@H]1O | . | 6 | . | . | . | .
COc1cc([C@@H]2c3cc4c(cc3[C@@H](O)[C@H]3COC(=O)[C@H]23)OCO4)cc(OC)c1O | ? | -10 | . | . | ? | .
CCOc1ccc2nc(NC(=O)c3cccn(Cc4ccccc4)c3=O)sc2c1 | i | -3 | . | . | i | .
O=[N+]([O-])c1ccc(N2CCNCC2)c(Cl)c1 | ? | -3 | -4% | 7 | i | 7.3µM*
OCC1OC(O)CC(O)C1O (configuration not stated) | i | 3 | -7% | 15 | i | ?
CNc1cc(Cl)c2nonc2c1[N+](=O)[O-] | ? | -19 | -137% | -109* | ? | ?
SMILES | KB-V1 MDR tox | D3 ag | SW480 rerep | D3 antag | KB-3-1 cytotox | MCF10A rereplic
CN1C(=O)C(=Cc2sc(=O)n(-c3ccccc3)c2N(C)C)C(=O)N(C)C1=O | i | -7 | 28% | -30 | ? | 18µM*
CN1C(=O)/C(=C/C=C/c2ccco2)C(=O)NC1=S | i | 4 | ? | -21 | i | 9%
O=C(CN1CCCC1)c1ccccc1 | i | . | . | . | i | .
CC(=O)OCC(=O)[C@H]1CC[C@H]2[C@@H]3CC[C@H]4C[C@H](O)CC[C@]4(C)[C@H]3C(=O)C[C@]12C | i | -31 | 18% | -85* | i | 16%
CC[C@@H](C(=O)[C@@H](C)[C@@H](O)[C@H](C)[C@@H]1O[C@@H]([C@@H](CC)C(=O)O)CC[C@@H]1C)[C@H]1O[C@]2(C=C[C@@H](O)[C@]3(CC[C@@](C)([C@H]4CC[C@](O)(CC)[C@H](C)O4)O3)O2)[C@H](C)C[C@@H]1C | ? | 249* | ? | 373 | ? | ?
Cc1ccc(OCC(=O)N2CCN(CCc3ccncc3)CC2)cc1C | i | -7 | . | . | i | .
O=C(Oc1c(Br)cc(Br)c2cccnc12)N1CCCCC1 | i | -8 | -2% | -7 | i | ?
CC(=O)O[C@H]1C[C@@H]2OC3C=C(C)CCC3(C)[C@@]1(C)[C@@]21CO1 (some centres not stated) | 1.6µM* | 1 | 9.2µM* | -5 | 2.3µM* | 1µM*
COc1ccc2c3c1O[C@H]1[C@@H](O)C=C[C@H]4[C@@H](C2)NCC[C@@]341 | . | -15 | . | . | . | .
COc1ccccc1N1CCN(Cc2cccc(Br)c2)CC1 | i | -21 | -23% | -100* | i | 2%
COC(=O)C1CN(C#N)N(c2ccc(Cl)cc2)C12c1ccccc1-c1ccccc12 (configuration not stated) | 12µM* | -4 | 3.3µM* | -76* | 5.2µM* | 7.1µM*
COc1ccc2[nH]c3c(c2c1)CCN1C(=O)C(CC(=O)NCc2cccc(C(F)(F)F)c2)C[C@H](C(=O)N2CCCCC2)[C@@]31C (some centres not stated) | i | 1 | ? | 0 | i | ?
CCNCCNc1ccc([N+](=O)[O-])c2cccnc12 | i | -24 | -8% | ? | i | 1%
CCOC(=O)[C@]12Cc3cc(OC)ccc3[C@H]1N(CC(=O)OC)C(=O)c1ccccc12 | i | 3 | . | -8 | i | .
O=C(Nc1ccc(Cl)c(C(F)(F)F)c1)NC1CC2CCCC(C1)N2Cc1ccccc1 (configuration not stated) | ? | -19 | ? | -84* | ? | ?
CCOc1ccccc1CN1CCCC(C(=O)c2cc(F)ccc2F)C1 (configuration not stated) | i | -20 | -4% | -72* | i | 0%

Screening data (PubChem BioAssay)
